ALDH1A1 block = qHTS Assay for Inhibitors of Aldehyde Dehydrogenase 1 (ALDH1A1) | 220,000 compounds, 7.3% hits | Purified ALDH1A1, NADH fluorescence, propionaldehyde substrate | Potency, µM (doses to about 75.3 µM), inactives show at the top dose activity, negative = inhibition, most hits filed as inhibitors; active = well fitted inhibition curve with a large enough effect, not every such curve was filed as active; inconclusive = small, poorly fitted or top-dose-only effect, or another doubt; inactive = no such curve, though single readings can be large or run the other way;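 note: plate controls were no enzyme wells and a reference inhibitor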
Target sequence (P00352 whole entry, looked up): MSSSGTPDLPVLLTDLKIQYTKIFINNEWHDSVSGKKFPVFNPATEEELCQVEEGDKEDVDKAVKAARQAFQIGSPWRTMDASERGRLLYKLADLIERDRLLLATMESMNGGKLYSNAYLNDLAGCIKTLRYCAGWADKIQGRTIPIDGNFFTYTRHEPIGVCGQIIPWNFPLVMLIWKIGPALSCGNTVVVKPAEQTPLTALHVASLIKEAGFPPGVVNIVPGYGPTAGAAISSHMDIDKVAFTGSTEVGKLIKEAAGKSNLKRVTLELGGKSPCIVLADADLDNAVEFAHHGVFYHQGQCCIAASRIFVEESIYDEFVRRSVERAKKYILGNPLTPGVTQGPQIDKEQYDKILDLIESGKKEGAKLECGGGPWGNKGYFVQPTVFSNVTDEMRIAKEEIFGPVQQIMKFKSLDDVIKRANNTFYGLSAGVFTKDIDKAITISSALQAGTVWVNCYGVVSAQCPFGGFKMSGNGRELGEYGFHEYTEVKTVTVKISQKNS
JMJD2E inh = qHTS Assay for Inhibitors of Human Jumonji Domain Containing 2E (JMJD2E) | Lysine-specific demethylase 4E (Homo sapiens), B2RXH2 | JMJD2E catalytic domain, FDH-coupled NADH fluorescence (FDH is formaldehyde dehydrogenase) | Potency, µM (highest dose often 57.1 µM), for the others: at the top dose activity change, negative = inhibition, actives largely listed as inhibitors | 230,000 compounds, 1.6% hits | AID 2147, 2009; active = well fitted inhibition curve with a large enough effect, not every such curve was filed as active; inconclusive = small, poorly fitted or top-dose-only effect, or another doubt; inactive = no such curve, though single readings can be large or run the other way;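 note: 0% = wells with enzyme and -100% = buffer wells without enzyme; nearly all actives have a fitted effect of over 50% in size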
Tau FP inhib = qHTS for Inhibitors of Tau Fibril Formation, Fluorescence Polarization; K18 P301L tau heparin fibrillization, Alexa594 FP, 6 h; Potency, µM (highest dose often 57.7 µM), inactives show at the highest dose activity, negative = inhibition, actives largely listed as inhibitors; 280,000 compounds, 0.39% hits; note: nearly all actives have a fitted effect of over 55% in size
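K18 P301L tau (15 uM unlabeled/0.24 uM Alexa 594-labeled, final) + compound + heparin 20 uM final; 100 mM NaOAc pH 7; 6 hr 37 C; ThT 30 uM final added, 1 hr RT; FP ex 555/em 632 nm.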
Tau fluor counter = Counterscreen qHTS for Inhibitors of Tau Fibril Formation, Fluorescence Polarization; tau K18 P301L Alexa594 fluorescence, heparin fibrillization; Potency, µM (titrated, usually from 57.7 µM), for inactives: top-dose activity change, negative = decrease; 280,000 compounds, 0.93% hits; note: nearly all actives have a fitted effect of over 55% in size
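Human tau K18 P301L (15 uM unlabeled, 0.24 uM Alexa 594-labeled) in 100 mM sodium acetate pH 7 with 20 uM heparin, 6 hr at 37 C. ThT 30 uM added, 1 hr ambient; Alexa 594 FP and total fluorescence read at 555/632 nm.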
Tau ThT inhib = qHTS for Inhibitors of Tau Fibril Formation, Thioflavin T Binding; Potency, µM (highest dose often 57.4 µM), inactives show at the top dose activity, negative = inhibition, most hits filed as inhibitors; recombinant tau K18 P301L (four-repeat tau fragment), heparin-induced fibrillization, ThT fluorescence; 270,000 compounds, 2.1% hits; AID 1460, 2008; Microtubule-associated protein tau (Homo sapiens), P10636; note: nearly all actives have a fitted effect of over 55% in size
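In this qHTS, human K18 P301L tau is incubated with compound and heparin for 6 hr at 37 C, and Thioflavin T fluorescence then reports fibril load.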
HPGD block = qHTS Assay for Inhibitors of HPGD (15-Hydroxyprostaglandin Dehydrogenase) | Potency, µM, for the others: at the top dose activity change, negative = inhibition, usual class: inhibitors | purified HPGD, NADH fluorescence kinetic, PGE2 substrate | 150,000 compounds, 4.3% hits | 15-hydroxyprostaglandin dehydrogenase [NAD(+)] (Homo sapiens), P15428 | AID 894, 2007; active = well fitted inhibition curve with a large enough effect, not every such curve was filed as active; inconclusive = small, poorly fitted or top-dose-only effect, or another doubt; inactive = no such curve, though single readings can be large or run the other way
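NADH formation kinetics: reaction with 30 uM PGE2 and 1 mM NAD+ (final), 20 nM enzyme, Tris-HCl pH 8 with Tween 20, after 15 min compound preincubation at room temperature. Fluorescence change, last versus first of five reads.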
Starred values were filed as active, the others as inactive; ? = inconclusive; . = no result shown; [ ] = remark or other dose. Compounds with a hit are over-represented: about 9.9% of the library has one in this group of screens. Unless noted, calls come from the whole dose curve; as a rule, active = well fitted curve in the direction sought with a large enough effect; inconclusive = small, poorly fitted or top-dose-only effect, or another doubt; inactive = no such curve, though single readings can be large; an effect the other way counts as inactive or inconclusive. Unless noted, % is set by controls: 0 for no effect and ±100 for the full control effect; potency is the fitted concentration of half-maximal effect.

SMILES	ALDH1A1 block	JMJD2E inh	Tau FP inhib	Tau fluor counter	Tau ThT inhib	HPGD block
CC1=C(C(=O)Nc2ccccc2)C(c2sccc2C)n2nnnc2N1 (stereo unspecified)	0.355µM*	7.5%	3.6%	-3.9%	-7.2%	-13.7%
O=[N+]([O-])c1cccc(-c2ccc(C(=S)N3CCOCC3)o2)c1	3.2%	-21.4%	-9.5%	9.4%	11.8%	.
Nc1cc(Cl)nc(N/N=C/c2ccccc2[N+](=O)[O-])n1	12.4%	3.8%	2.9%	-7.7%	?	2.2%
COc1ccc(N2CCN(C(CNC(=O)C(=O)NCCCn3ccnc3)c3ccco3)CC2)cc1 (stereo unspecified)	10.9%	2.7%	6.6%	1.0%	-3.6%	.
CCOC(=O)c1ccccc1NC(=O)CSc1cc(C)[nH]c(=O)n1	.	.	5.7%	4.3%	-5.1%	.
NNc1nncc2ccccc12	11.1%	20µM*	?	-12.3%	?	-18.0%
Cc1ccc(/C([O-])=C(/C(=S)NCc2ccccc2)[n+]2cccc(CO)c2)cc1[N+](=O)[O-]	8.91µM*	-12.4%	-3.8%	-16.9%	?	.
CCOC(=O)c1c(NC(=O)c2cc3nc(-c4ccc(OC)cc4)cc(C(F)(F)F)n3n2)sc(C)c1C	.	.	2.5%	5.2%	2.9%	.
C=CCN1C(=O)[C@]2(c3ccccc31)C1CCCC=C1C(C#N)=C(N)C2(C#N)C#N (stereo partly specified)	3.98µM*	-3.4%	?	-3.5%	?	-9.8%
Cc1cc(C)c(C#N)c(SCC(=O)OC2CCCCC2)n1	28.2µM*	?	-0.4%	-19.5%	?	15.8µM*
CCN1C(=S)SC(=O)C1=C1C=C(C)N(CCOC)C(C)=C1	6.31µM*	-8.3%	-8.0%	-15.8%	?	-27.1%
NC(=O)COC(=O)c1ccccc1Nc1ccc(SC(F)F)cc1	5.8%	?	?	?	?	11.2µM*
CC(C)(C)c1ccc(C(=O)NNc2ncnc3c2cnn3-c2ccc(Cl)cc2)cc1	.	.	-4.5%	-4.3%	7.3%	.
Cn1c(SCC(=O)N/N=C/c2ccc([N+](=O)[O-])s2)nnc1-c1ccccc1	-1.1%	4.2%	-4.4%	?	?	-10.3%
COc1ccc(CC(NC(C)=O)C(=O)NC2CCN(c3ncccc3[N+](=O)[O-])CC2)cc1 (stereo unspecified)	6.31µM*	-6.3%	-2.8%	-4.6%	-9.7%	.
COCC(C)N1C(=O)Cc2c1nc(N)c1c(N)nc(N3CCN(c4ccccc4F)CC3)c(C#N)c21 (stereo unspecified)	?	-9.2%	?	?	25.1µM*	.
Cn1c(N)c(C(=O)COC(=O)c2cncc(Br)c2)c(=O)n(C)c1=O	11.2µM*	-17.8%	6.5%	-20.1%	?	.
COC(=O)c1cccc(C23CC4(C2)[C@H](CN(Cc2ccc(C(F)(F)F)cc2)[C@@H]4c2ccccc2)C3c2ccccc2)c1 (stereo partly specified)	3.5%	-12.5%	-6.9%	-2.3%	-10.3%	-10.3%
O=c1c(Br)c(N2CCCC2)cnn1-c1ccccc1	-5.4%	2.7%	1.5%	5.8%	2.7%	-5.4%
CCN1C(=O)C(O)(CC(=O)c2cc(C)ccc2C)c2ccccc21 (stereo unspecified)	?	0.5%	3.2%	-3.3%	-8.2%	-10.1%
O=C(Cn1nnc(-c2ccccc2-n2cnnn2)n1)c1ccccc1	12.6µM*	-1.6%	5.4%	-3.4%	1.2%	-28.6%
CC(C)(CCc1nc2ccccc2[nH]1)C(=O)O	1.7%[13.5 µM]	.	.	.	.	-13.0%
O=C(O)c1ncsc1-c1ccccc1	.	?	-12.0%	-3.0%	-20.5%	.
Cc1cc2c(cc(C(=O)OCC(=O)NCc3cccs3)n2C(C)C)o1	18.9µM*	-2.5%	5.0%	-11.5%	?	-21.2%
Cc1ccc(NS(=O)(=O)c2ccc3[nH]c4c(c3c2)CCCC4)cc1N(C)C	.	.	13.1%	22.4µM*[quencher]	-6.7%	.
